In PubChem BioAssay (NCI):
About 79,000 compounds went through this panel and 15% of them were active in at least one assay; those are over-represented in the sample as a whole. Active and inactive are the calls of the source. No stated cut-off is given here; in the data, active means growth inhibition above about 70%; inactive means the rest.

What was measured:
[1] = NCI Yeast Anticancer Drug Screen. Data for the rad50 strain (AID 155);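 further: 0% = growth of vehicle-only cultures of the same strain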; conditions: S. cerevisiae rad50 strain growth inhibition; at 50.0 µM; stronger effect = higher value
Procedure, shortened: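 DNA repair mutant yeast, compound exposure, growth read-out; inhibition is taken relative to vehicle.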

[2] = NCI Yeast Anticancer Drug Screen. Data for the mec2-1 strain (AID 157); conditions: S. cerevisiae mec2-1 strain, at 50.0 µM, stronger effect = higher value
Procedure, shortened: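 Yeast mec2-1 mutant treated with compound. Readout: growth inhibition vs vehicle controls.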

[3] = NCI Yeast Anticancer Drug Screen. Data for the sgs1 mgt1 strain (AID 161);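 further: 0% = growth of cultures given vehicle only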; conditions: S. cerevisiae sgs1 mgt1 strain, at 50.0 µM, stronger effect = higher value
Procedure, shortened: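 Read-out: growth inhibition vs vehicle controls. Cells: mutant yeast strain deficient in DNA damage repair.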

[4] = NCI Yeast Anticancer Drug Screen. Data for the cln2 rad14 strain (AID 165);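 further: 0% = growth equal to vehicle treated cultures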; conditions: S. cerevisiae cln2 rad14 strain, at 50.0 µM, stronger effect = higher value
Procedure, shortened: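 cln2 rad14 yeast strain; compound exposure; growth inhibition read vs vehicle controls.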

[5] = NCI Yeast Anticancer Drug Screen. Data for the bub3 strain (AID 167); conditions: S. cerevisiae bub3 mutant strain, at 50.0 µM, stronger effect = higher value
Procedure, shortened: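 In this screen, a yeast mutant lacking normal mitotic checkpoint function is challenged with compound. Relative growth versus vehicle gives the inhibition value.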

[6] = NCI Yeast Anticancer Drug Screen. Data for the mlh1 rad18 strain (AID 175); conditions: S. cerevisiae mlh1 rad18 strain growth inhibition; at 50.0 µM; stronger effect = higher value
Procedure, shortened: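 Yeast w/ defined DNA-repair lesions; compound exposure; growth vs vehicle controls → % inhibition.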

Measured: growth inhibition

[N-]=[N+]=CC(=O)C1OC1c1ccc(Br)cc1 (configuration not stated)
inactive: [1] 11.8% | [2] 15.3% | [3] 22.9% | [4] 24.4% | [5] -0.25% | [6] 33.1%

CC1CNC2C(C)C3C(CC4C5CCC6CC(N=Cc7ccccc7O)CCC6(C)C5CCC43C)OC2(O)C1 (configuration not stated)
inactive: [1] 25.8% | [2] -6.2% | [3] -4.3% | [4] -3.95% | [5] 0.3% | [6] 0.55%

CCOC(=O)/C=C/c1ccc(F)cc1
inactive: [1] 27.6% | [2] 2% | [3] 18.1% | [4] 11.2% | [5] 20.8% | [6] 10.9%

O=C(O)c1cccc(Br)c1[N+](=O)[O-]
inactive: [1] -19.9% | [2] -7.9% | [3] -26.6% | [4] -36.1% | [5] -8.1% | [6] -5.9%

O=C(COc1cccc(Cl)c1)Nc1ccccc1
inactive: [1] -2.9% | [2] -31.9% | [3] 7.85% | [4] -17.1% | [5] 39.7% | [6] 2.05%

Cc1c([N+](=O)[O-])ccc2c1C(=O)c1ccccc1C2=O
inactive: [1] -41.6% | [2] -0.35% | [3] -39.9% | [4] 2.7% | [5] -5.7% | [6] 39.5%

CN1C(=O)CCC1(O)C1C=CC=CC1 (configuration not stated)
inactive: [1] 16.8% | [2] 7.55% | [3] 1.75% | [4] 16.9% | [5] -4.9% | [6] -2.85%

COCCCCCOC
inactive: [1] 5.55% | [2] -14.8% | [3] -3.4% | [4] 6.6% | [5] 12.3% | [6] 1.55%

COC(=O)C1(Cc2ccccc2)Cc2cc3c(cc2C1=O)CCC3 (configuration not stated)
inactive: [1] 20.9% | [2] 3.75% | [3] 8.5% | [4] 2.2% | [5] 34.8% | [6] -7.65%

N#Cc1cccc(Nc2ccccc2SSc2ccccc2Nc2cccc(C#N)c2)c1
inactive: [1] 13.1% | [2] 7.6% | [3] 17.5% | [4] -7.4% | [5] 3.95% | [6] 12.8%

Cn1cnc2ncnc(NCc3ccc(Cl)c(Cl)c3)c21
inactive: [1] -1.45% | [2] 18.9% | [3] -7.35% | [4] -21.2% | [5] 4.6% | [6] -25.1%

CC(=O)c1cccc2c(C(C)=O)cccc12
inactive: [1] 5.45% | [2] -5.2% | [3] 14.8% | [4] -20.1% | [5] 3.4% | [6] -15.1%

O=c1c2cc(S(=O)(=O)Nc3ccccc3Cl)ccc2ncn1NS(=O)(=O)c1ccc(Br)cc1
inactive: [1] 35.2% | [2] 1.8% | [3] 31.9% | [4] -0.4% | [5] 19.5% | [6] 23.9%

CC(=O)CC(=O)N1CCN(C(=O)CC(C)=O)C(C)C1 (configuration not stated)
inactive: [1] -7.95% | [2] -58.5% | [3] 6.05% | [4] 1.8% | [5] -11.7% | [6] -6.75%

NNC(=O)c1ccccc1F
inactive: [1] -19.6% | [2] -19.4% | [3] -16.3% | [4] -4.7% | [5] -10.2% | [6] -19.2%

COc1ccc(C(O)CNC(=O)c2ccccc2)cc1 (configuration not stated)
inactive: [1] 11.7% | [2] -4.4% | [3] 12.5% | [4] -7.2% | [5] -2.15% | [6] -60%

Cc1ccc(NC(=O)/C=C2\CONC(c3ccccc3)=N2)cc1
inactive: [1] -10.1% | [2] -5.7% | [3] -8.3% | [4] -15.2% | [5] -6.9% | [6] 1.75%

COc1cc([C@@H]2OCC3C(c4ccc5c(c4)OCO5)OCC32)cc(OC)c1OC (some centres not stated)
inactive: [1] 9.9% | [2] -17.2% | [3] 24.2% | [4] 28.6% | [5] 43.4% | [6] 18.4%

CCCCCC(C)(O)CC(C)(C)C (configuration not stated)
inactive: [1] -3.15% | [2] 5.75% | [3] 0.55% | [4] -7.95% | [5] 2.2% | [6] 34.8%

Cc1[nH]c(=O)c(C#N)c(C)c1-c1ccccc1
inactive: [1] 16.8% | [2] -3.9% | [3] -4.9% | [4] 4.9% | [5] -0.75% | [6] 1.85%

Nc1nnc2nc(CC(=O)c3ccc4ccccc4c3)c(=O)[nH]n12
inactive: [1] -1.85% | [2] 10.9% | [3] -0.1% | [4] -21.2% | [5] -4.15% | [6] 2.05%

Nc1c(-c2nc3ccccc3[nH]2)sc(=S)n1-c1ccc(Cl)cc1
inactive: [1] -11.6% | [2] -30.7% | [3] 2.75% | [4] 8.9% | [5] 7.8% | [6] -6.5%

COc1ccc(C2OCC3(O)C(c4ccc(OC)c(OC)c4)OCC23)cc1OC (configuration not stated)
inactive: [1] -0.85% | [2] -3.15% | [3] -1.35% | [4] 19.4% | [5] -9.8% | [6] 6.85%

OCCCN1CCCCC1
inactive: [1] -2.7% | [2] -13.6% | [3] 1.05% | [4] 15.8% | [5] -1% | [6] 3.95%

CCOC(=O)c1[nH]c(CC(=O)O)c(C(=O)O)c1C
inactive: [1] 15.7% | [2] 26.4% | [3] 24.4% | [4] 0.4% | [5] 16.4% | [6] 15.2%

O=C1NC2=NN=C(c3ccc(Br)cc3)CN2NC12c1ccccc1-c1ccccc12
inactive: [1] -21.6% | [2] -15.8% | [3] -13.8% | [4] 21.6% | [5] -14.2% | [6] 4.2%

O/N=C(\c1ccccc1)c1ccc2ncccc2c1
inactive: [1] 37% | [2] 41.2% | [3] 27.9% | [4] 2.8% | [5] 7.45% | [6] 23.3%

CC(O)(/C=C/c1ccccc1)P(=O)(O)c1ccccc1 (configuration not stated)
inactive: [1] -40% | [2] -13.2% | [3] -29.1% | [4] -13% | [5] -13.3% | [6] 9.4%

Cc1ccc(-c2cc(=O)c3cc(C)c(C)c(C#N)c3o2)cc1
inactive: [1] -10.2% | [2] -5.75% | [3] -13.8% | [4] -1.7% | [5] -22.4% | [6] 6.45%

CSc1cc(C)c(C#N)c(SC)n1
inactive: [1] -32.6% | [2] -32.1% | [3] -12.9% | [4] -5.7% | [5] 0.05% | [6] -12.4%

O=C1OC(c2ccc(O)c(-c3ccccc3)c2)(c2ccc(O)c(-c3ccccc3)c2)c2c(Cl)c(Cl)c(Cl)c(Cl)c21
inactive: [1] -16.4% | [2] -18.4% | [3] 19.1% | [4] -18.6% | [5] -33.1% | [6] 1.45%

CCC(C)C(C(=O)OCCC[N+]1(C)CCCCC1)c1ccccc1 (configuration not stated)
inactive: [1] 49.9% | [2] -6.75% | [3] 18.2% | [4] -4.4% | [5] 5.75% | [6] 14%

Cc1c(Cl)c2ccccc2n1S(=O)(=O)c1ccccc1
inactive: [1] 38.1% | [2] -3.55% | [3] 31.2% | [4] 22.1% | [5] 10.5% | [6] 21.9%

COc1ccc(C(=O)CC(c2ccccc2)[C@H]2C(c3ccc(OC)cc3)=Nc3c(nc(SC)n(C)c3=O)NC2c2ccccc2)cc1 (some centres not stated)
inactive: [1] 16.8% | [2] 7.55% | [3] 20.6% | [4] 12.7% | [5] -0.35% | [6] 19.2%

CCOC(=O)NC1CCc2ccccc2C1 (configuration not stated)
inactive: [1] 5.95% | [2] 0.3% | [3] 4% | [4] -13.9% | [5] -3% | [6] 2.6%

COc1cc(CNc2nc3c(N)cc(C(F)(F)F)cc3nc2-c2ccccc2)cc(OC)c1OC
inactive: [1] 0.25% | [2] -9.35% | [3] 6.6% | [4] 17.6% | [5] -11.3% | [6] -25.6%

Cn1[nH]c(=O)c2ncccc2c1=O
inactive: [1] -4.7% | [2] -10.1% | [3] -13.5% | [4] -87.8% | [5] -10.3% | [6] 4.95%
